According to PubChem BioAssay (Tox21):
Values joined by “and” are separate entries in the source; they are usually repeats but may differ in a detail not shown here. Identical values can stand only once. Inconclusive results are not listed. Where a call stands in place of a potency, no number is given. More than one record can exist for a structure, and the calls need not agree. Active and inactive are the calls of the source. Calls come from the whole dose curve; as a rule, active = well fitted cell-killing curve with a large enough effect in the repeat runs (not every such curve was filed as active); inconclusive = weak or mixed curves, or effect the other way; inactive = no such curve, though single readings can be large or run the other way.

experiment: qHTS assay to identify small molecule antagonists of the estrogen related receptor signaling pathway with the pleiotropic PPARgamma coactivator (PGC) from Tox21 10K library - cell viability counter screen (AID 1224840); settings: PGC/ERR reporter cells viability, CellTiter-Fluor, 17.5 h; series mostly up to 92.4 µM; viability change, negative = cytotoxic: at the top concentration; note: nearly all actives have a fitted effect of over 40% in size
Source text: National Center for Advancing Translational Sciences [NCATS]
NIH Chemical Genomics Center [NCGC]
U.S. Environmental Protection Agency [EPA]
National Institutes of Environmental Health Sciences [NIEHS]
National Toxicology Program [NTP]
U.S. Food and Drug Administration [FDA]
Estrogen related receptors (ERRs), the first orphan nuclear receptors discovered, play an important role in the control of cellular energy metabolism. ERRs are required for high-energy production in response to the environmental challenges. The pleiotropic PPARgamma coactivator (PGC) is a major partner of ERR and a key regulator in energy homeostasis. Together they have been implicated in the etiology of metabolic disorders such as Type 2 diabetes and metabolic syndrome. ERR-alpha was also identified as an adverse marker for breast cancer progression; ERR-alpha-positive tumors have a poor prognosis. To screen and to identify environmental compounds that perturb the ERR and PGC/ERR signaling pathways could provide valuable information for potential therapeutic or preventive measures in the treatment of metabolic disease. To differentiate true PGC/ERR antagonists or agonist from cytotoxic substances, the assay is multiplexed with cell viability assay.
Tox21 Assay Protocol Summary:
The PGC/ERR cells were dispensed at 2,000 cells/5 ul/well in 1536-well white plates using a Multidrop dispenser. After the assay plates were incubated at a 37 C/5% CO2 incubator for 6 hours, 23 nL of compounds dissolved in DMSO, positive and negative controls or DMSO only was transferred to the assay plate by a pin tool. The plates were incubated at 37 C for 17.5 hours. 1 ul/well of CellTiter-Fluor reagent was added into the assay plates using a Flying Reagent Dispenser. After 30-minute incubation at 37 C/5% CO2, the fluorescence intensity in the plates was measured using a ViewLux plate reader.
Potency is the fitted concentration of half-maximal effect.

Q: With C=C1CC[C@H](O)CC1=C/C=C1\CCC[C@]2(C)[C@@H]([C@H](C)/C=C/[C@H](C)C(C)C)CC[C@@H]12 as the compound, how does the “viability change, negative = cytotoxic” value read?
A: -14.6% (inactive)

Q: Which Potency does the source give for O=Nc1ccc(O)cc1 here?
A: inactive

Q: Which “viability change, negative = cytotoxic” value does the source give for CC#C[C@]1(O)CC[C@H]2[C@@H]3CCC4=CC(=O)CCC4=C3[C@@H](c3ccc(N(C)C)cc3)C[C@@]21C here?
A: -14.1% [at 42.5 µM] (inactive)

Q: For Nc1nc2ncc(CNc3ccc(C(=O)N[C@@H](CCC(=O)O)C(=O)O)cc3)nc2c(=O)[nH]1, which Potency is on record?
A: inactive

Q: With Oc1ccc2ccccc2c1 as the compound, how does the Potency read?
A: inactive

Q: For COC(=O)Nc1nc2ccc(Sc3ccccc3)cc2[nH]1, which Potency is on record?
A: inactive

Q: For COC(=O)c1ccccc1O, which Potency is on record?
A: inactive

Q: Which Potency does the source give for Clc1ccc(Cl)c(Cl)c1Cl here?
A: inactive

Q: With O=S(=O)(O)CCS as the compound, how does the Potency read?
A: inactive

Q: Which “viability change, negative = cytotoxic” value does the source give for O=C(c1cc(O)c(O)c(O)c1)c1ccc(O)c(O)c1O here?
A: -1.78% [at 42.5 µM] (inactive)

Q: With CC1Cc2ccccc2N1NC(=O)c1ccc(Cl)c(S(N)(=O)=O)c1 (stereo not given) as the compound, how does the Potency read?
A: inactive

Q: Which Potency does the source give for CN(C)c1cccc(O)c1 here?
A: inactive

Q: Which Potency does the source give for OC1CCCC1 here?
A: inactive

Q: For O=[N+]([O-])c1cc(N(CCO)CCO)ccc1NCCO, which “viability change, negative = cytotoxic” value is on record?
A: -25.9% (inactive)

Q: Which “viability change, negative = cytotoxic” value does the source give for S=c1nc[nH]c2nc[nH]c12 here?
A: -6.6% [at 42.5 µM] (inactive)

Q: For Cc1ccc(C)c(C)c1, which Potency is on record?
A: inactive

Q: For NS(=O)(=O)c1cc2c(cc1Cl)NC=NS2(=O)=O, which Potency is on record?
A: inactive

Q: For OC[C@@H](O)[C@H](O)[C@H](O)[C@@H](O)CO, which Potency is on record?
A: inactive

Q: For CCCCC/C=C\C/C=C\CCCCCCCC(=O)OC, which “viability change, negative = cytotoxic” value is on record?
A: -1.79% (inactive)

Q: For OCCOCCOCCOCCO, which Potency is on record?
A: inactive

Q: With CC(C)NCC(O)COc1cccc2ccccc12 (stereo not given) as the compound, how does the Potency read?
A: inactive

Q: With Nc1c(S(=O)(=O)O)cc(Br)c2c1C(=O)c1ccccc1C2=O as the compound, how does the “viability change, negative = cytotoxic” value read?
A: -10.1% [at 42.5 µM] (inactive)

Q: For Nc1cc(-c2ccncc2)c[nH]c1=O, which Potency is on record?
A: inactive

Q: With C=C1C2CCC(C2)C1(C)C (stereo not given) as the compound, how does the Potency read?
A: inactive

Q: For CCCCC(CC)COC(C)=O (stereo not given), which Potency is on record?
A: inactive

Q: Which Potency does the source give for C=C(C#N)C(=O)OCC here?
A: inactive

Q: With CC(=O)[C@@]1(O)CC[C@H]2[C@@H]3CCC4=CC(=O)CC[C@]4(C)[C@H]3CC[C@@]21C as the compound, how does the Potency read?
A: inactive

Q: Which Potency does the source give for OCC#CCO here?
A: inactive

Q: Which Potency does the source give for O=C(O)c1cc(-c2ccccc2)nc2ccccc12 here?
A: inactive

Q: For NCCNCCNCCNCCN, which Potency is on record?
A: inactive

Q: With COC(=O)c1ccc(C(=O)OC)cc1 as the compound, how does the Potency read?
A: 24.7 µM (active) and inactive

Q: With CCCCCCCCCCCCN as the compound, how does the Potency read?
A: inactive and 12.2 µM (active)

Q: With C=CC(=O)OCCCCCCCC(C)C as the compound, how does the Potency read?
A: inactive

Q: With C=C(C)C(=O)OCC(CC)(COC(=O)C(=C)C)COC(=O)C(=C)C as the compound, how does the Potency read?
A: inactive

Q: For CCCCCCC(C)(C)S, which Potency is on record?
A: inactive

Q: With Cc1cc(Cc2ccc(N)c(C)c2)ccc1N as the compound, how does the Potency read?
A: inactive

Q: With CC1(C)CC(N=C=O)CC(C)(CN=C=O)C1 (stereo not given) as the compound, how does the Potency read?
A: inactive

Q: Which Potency does the source give for CCc1ccc(O)cc1 here?
A: inactive

Q: For CCc1ccccc1O, which Potency is on record?
A: inactive

Q: Which Potency does the source give for c1ccc2[nH]cnc2c1 here?
A: inactive
